Measured values from PubChem BioAssay AID1159580 (chemical genetic matrix, 2015).
The campaign covered roughly 5,500 compounds. About 2,000 (36%) were called active. Not shown: some 18% with an inconclusive outcome. No stated cut-off is given here; in the data, active means normalized growth mostly below about 0.91 (no sharp cut-off); inconclusive means no clear call, values can overlap the other calls; inactive means mostly above about 0.92. This is one part of the list.

Test: chemical genetic growth profiling, strain panel (AID 1159580);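 further: tested at 20 µM; growth read once vehicle control cultures reached saturation at 30 °C; 1 = growth at the plate median or of vehicle wells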
Details: growth OD

Measured: normalized growth

CC(=O)OCC(=O)[C@@]1(O)CCC2C3CCC4=CC(=O)CC[C@]4(C)[C@@]3(F)[C@@H](O)C[C@@]21C (stereo partly specified)
inactive: S. cerevisiae deletion strains, locus YJR066W, strain TOR1, stronger effect = lower value 0.939 | S. cerevisiae deletion strains, locus YKL009W, strain mrt4, stronger effect = lower value 0.973 | S. cerevisiae deletion strains, locus YKL068W, stronger effect = lower value 1.01 | S. cerevisiae deletion strains, locus YKL085W, strain MDH1 (second series), stronger effect = lower value 1.01 | S. cerevisiae deletion strains, locus YKL085W, strain MDH1, stronger effect = lower value 1.01 | S. cerevisiae deletion strains, locus YKL160W, strain elf1, stronger effect = lower value 1.03 | S. cerevisiae deletion strains, locus YKL190W, strain CNB1, stronger effect = lower value 1 | S. cerevisiae deletion strains, locus YKR001C, strain vps1, stronger effect = lower value 0.987 | S. cerevisiae deletion strains, locus YKR026C, strain gcn3, stronger effect = lower value 1.02 | S. cerevisiae deletion strains, locus YKR091W, strain srl3, stronger effect = lower value 1 | S. cerevisiae deletion strains, locus YLL001W, strain dnm1, stronger effect = lower value 1.03 | S. cerevisiae deletion strains, locus YLL026W, stronger effect = lower value 1.01 | S. cerevisiae deletion strains, locus YLL041C, strain sdh2, stronger effect = lower value 1.01 | S. cerevisiae deletion strains, locus YLR027C, strain aat2, stronger effect = lower value 1.02 | S. cerevisiae deletion strains, locus YLR039C, strain RIC1, stronger effect = lower value 1.04 | S. cerevisiae deletion strains, locus YLR058C, strain SHM2, stronger effect = lower value 1.01 | S. cerevisiae deletion strains, locus YLR102C, strain apc9, stronger effect = lower value 1.01 | S. cerevisiae deletion strains, locus YLR113W, strain HOG1, stronger effect = lower value 0.992 | S. cerevisiae deletion strains, locus YLR221C, strain rsa3, stronger effect = lower value 1.02 | S. cerevisiae deletion strains, locus YLR258W, strain gsy2, stronger effect = lower value 1.01 | S. cerevisiae deletion strains, locus YLR262C, strain YPT6 (second series), stronger effect = lower value 1.03 | S. cerevisiae deletion strains, locus YLR262C, strain YPT6, stronger effect = lower value 1.01 | S. cerevisiae deletion strains, locus YLR268W, strain sec22, stronger effect = lower value 0.985 | S. cerevisiae deletion strains, locus YLR320W, strain mms22, stronger effect = lower value 1.05 | S. cerevisiae deletion strains, locus YLR330W, strain CHS5, stronger effect = lower value 1.01 | S. cerevisiae deletion strains, locus YLR342W, strain FKS1 (second series), stronger effect = lower value 1.02 | S. cerevisiae deletion strains, locus YLR342W, strain FKS1, stronger effect = lower value 1.01 | S. cerevisiae deletion strains, locus YLR357W, strain rsc2, stronger effect = lower value 1.01 | S. cerevisiae deletion strains, locus YLR370C, strain arc18, stronger effect = lower value 1.02 | S. cerevisiae deletion strains, locus YLR371W, strain rom2, stronger effect = lower value 1 | S. cerevisiae deletion strains, locus YLR384C, strain iki3, stronger effect = lower value 1.02 | S. cerevisiae deletion strains, locus YLR418C, strain cdc73, stronger effect = lower value 1.01 | S. cerevisiae deletion strains, locus YML016C, strain PPZ1, stronger effect = lower value 1 | S. cerevisiae deletion strains, locus YML032C, strain rad52, stronger effect = lower value 0.992 | S. cerevisiae deletion strains, locus YML120C, strain ndi1, stronger effect = lower value 1.03 | S. cerevisiae deletion strains, locus YML124C, strain tub3, stronger effect = lower value 1.01 | S. cerevisiae deletion strains, locus YMR058W, strain fet3, stronger effect = lower value 1.02 | S. cerevisiae deletion strains, locus YMR078C, strain ctf18, stronger effect = lower value 1.01 | S. cerevisiae deletion strains, locus YMR125W, strain sto1, stronger effect = lower value 1.01 | S. cerevisiae deletion strains, locus YMR129W, stronger effect = lower value 1.01 | S. cerevisiae deletion strains, locus YMR205C, strain PFK2, stronger effect = lower value 1.02 | S. cerevisiae deletion strains, locus YMR223W, strain ubp8, stronger effect = lower value 1.03 | S. cerevisiae deletion strains, locus YMR231W, strain pep5, stronger effect = lower value 1.01 | S. cerevisiae deletion strains, locus YMR307W, strain GAS1, stronger effect = lower value 1.01 | S. cerevisiae deletion strains, locus YNL067W, strain RPL9B, stronger effect = lower value 0.998 | S. cerevisiae deletion strains, locus YNL071W, strain lat1, stronger effect = lower value 1.02 | S. cerevisiae deletion strains, locus YNL128W, strain TEP1, stronger effect = lower value 1.02 | S. cerevisiae deletion strains, locus YNL153C, strain GIM3, stronger effect = lower value 1.01 | S. cerevisiae deletion strains, locus YNL183C, strain NPR1, stronger effect = lower value 0.957 | S. cerevisiae deletion strains, locus YNL209W, strain ssb2, stronger effect = lower value 1.01 | S. cerevisiae deletion strains, locus YNL233W, strain BNI4, stronger effect = lower value 1 | S. cerevisiae deletion strains, locus YNL248C, strain rpa49, stronger effect = lower value 1.02 | S. cerevisiae deletion strains, locus YNL271C, strain bni1, stronger effect = lower value 1.01 | S. cerevisiae deletion strains, locus YNL298W, strain CLA4, stronger effect = lower value 0.986 | S. cerevisiae deletion strains, locus YNL307C, strain MCK1, stronger effect = lower value 1.02 | S. cerevisiae deletion strains, locus YNL322C, strain KRE1 (second series), stronger effect = lower value 1.02 | S. cerevisiae deletion strains, locus YNR049C, strain mso1, stronger effect = lower value 1.01 | S. cerevisiae deletion strains, locus YNR052C, strain pop2, stronger effect = lower value 1 | S. cerevisiae deletion strains, locus YOL012C, strain htz1 0.967 | S. cerevisiae deletion strains, locus YOL147C, strain pex11, stronger effect = lower value 1 | S. cerevisiae deletion strains, locus YOR001W, strain rrp6, stronger effect = lower value 1 | S. cerevisiae deletion strains, locus YOR061W, strain CKA2, stronger effect = lower value 1.01 | S. cerevisiae deletion strains, locus YOR069W, strain VPS5, stronger effect = lower value 1.01 | S. cerevisiae deletion strains, locus YOR070C, strain gyp1, stronger effect = lower value 1.03 | S. cerevisiae deletion strains, locus YOR080W, strain dia2, stronger effect = lower value 1.01 | S. cerevisiae deletion strains, locus YOR083W, strain WHI5, stronger effect = lower value 1.03 | S. cerevisiae deletion strains, locus YOR106W, strain vam3, stronger effect = lower value 1.03 | S. cerevisiae deletion strains, locus YOR136W, strain idh2, stronger effect = lower value 0.989 | S. cerevisiae deletion strains, locus YOR144C, strain elg1, stronger effect = lower value 1 | S. cerevisiae deletion strains, locus YOR184W, strain ser1, stronger effect = lower value 0.997 | S. cerevisiae deletion strains, locus YOR231W, strain MKK1, stronger effect = lower value 1 | S. cerevisiae deletion strains, locus YOR265W, strain rbl2, stronger effect = lower value 1.02 | S. cerevisiae deletion strains, locus YOR270C, strain vph1, stronger effect = lower value 1.03 | S. cerevisiae deletion strains, locus YOR290C, strain snf2, stronger effect = lower value 0.997 | S. cerevisiae deletion strains, locus YOR316C, strain cot1, stronger effect = lower value 1.01 | S. cerevisiae deletion strains, locus YPL051W, strain arl3, stronger effect = lower value 1.04 | S. cerevisiae deletion strains, locus YPL078C, strain atp4, stronger effect = lower value 1.02 | S. cerevisiae deletion strains, locus YPL106C, strain sse1, stronger effect = lower value 1.02 | S. cerevisiae deletion strains, locus YPL240C, strain hsp82, stronger effect = lower value 0.994 | S. cerevisiae deletion strains, locus YPL256C, strain CLN2, stronger effect = lower value 1 | S. cerevisiae deletion strains, locus YPR119W, strain clb2, stronger effect = lower value 0.997 | S. cerevisiae deletion strains, locus YPR141C, strain kar3, stronger effect = lower value 1 | S. cerevisiae deletion strains, locus YPR163C, strain tif3, stronger effect = lower value 1 | S. cerevisiae deletion strains, locus YPR167C, strain met16, stronger effect = lower value 0.999 | S. cerevisiae deletion strains, strain wtn01, stronger effect = lower value 0.995 | S. cerevisiae strains, strain wild type, stronger effect = lower value 1.01
